Compound activity as filed in PubChem BioAssay.
B2AR arrestin – qHTS assay of beta-arrestin-biased ligands of beta2-adrenergic receptor; Beta-2 adrenergic receptor (Homo sapiens), P07550; beta-arrestin recruitment to beta2AR, cell-based reporter; Potency, µM (series often up to 46.1 µM), for inactives: top-dose activation, actives largely listed as activators; actives 0.02% (n = 330,000);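 further: 0% = DMSO controls and full agonism = EC100 isoproterenol or metaproterenol; nearly all actives have a fitted effect of over 65% in size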
VP16 counter – VP16 counterscreen qHTS for inhibitors of ROR gamma transcriptional activity. Drosophila S2 Gal4-VP16 UAS-luciferase, luminescence, 20 h. Potency, µM (top dose mostly 53.6 µM), inactives show top-dose activity, negative = inhibition, usual class: inhibitors. actives 3.5% (n = 310,000). AID 2546, 2010;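 further: Gal4-VP16 expression switched on by copper sulfate through the metallothionein promoter; nearly all actives have a fitted effect of over 50% in size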
RORg inh – qHTS for inhibitors of ROR gamma transcriptional activity; AID 2551, 2010; Nuclear receptor ROR-gamma (Mus musculus), P51450; Potency, µM (doses to about 53.6 µM), without a hit: at the top dose activity change, negative = inhibition, hits mostly inhibitors; actives 5.4% (n = 310,000); Drosophila S2 Gal4-RORgamma UAS-luciferase reporter, 20 h; further: nearly all actives have a fitted effect of over 60% in size
Target sequence (P51450 whole entry, looked up, the tested form may be a part): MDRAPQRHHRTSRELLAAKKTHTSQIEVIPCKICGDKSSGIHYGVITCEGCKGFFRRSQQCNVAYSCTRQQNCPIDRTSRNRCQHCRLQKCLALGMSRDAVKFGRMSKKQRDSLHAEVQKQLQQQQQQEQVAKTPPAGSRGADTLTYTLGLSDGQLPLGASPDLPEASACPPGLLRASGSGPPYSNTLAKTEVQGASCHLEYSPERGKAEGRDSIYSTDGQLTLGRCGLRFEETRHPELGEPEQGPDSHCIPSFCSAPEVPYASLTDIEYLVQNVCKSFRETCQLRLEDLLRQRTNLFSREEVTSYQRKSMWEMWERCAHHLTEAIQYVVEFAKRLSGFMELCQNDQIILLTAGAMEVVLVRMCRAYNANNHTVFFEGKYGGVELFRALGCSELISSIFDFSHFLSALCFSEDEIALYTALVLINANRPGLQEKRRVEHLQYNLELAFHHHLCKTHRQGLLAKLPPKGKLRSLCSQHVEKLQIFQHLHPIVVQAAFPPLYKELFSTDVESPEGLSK
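Compounds are pin-transferred onto Drosophila Schneider cells expressing a copper-inducible Gal4–ROR gamma transactivation domain fusion. After 1 hr, copper sulfate is added to 700 uM final; luciferase is read 20 hr later.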
NPSR antag – qHTS Assay for Antagonists of the Neuropeptide S Receptor: cAMP Signal Transduction; Q6W5P4; CHO-NPSR cells, cAMP TR-FRET, antagonist mode; Potency, µM (series often up to 38.3 µM), inactives show at the highest dose activity change, negative = inhibition, usual class: inhibitors; actives 1% (n = 220,000); further: nearly all actives have a fitted effect of over 50% in size
An asterisk follows results filed as active; ? = inconclusive; . = no result shown; [ ] = another dose, or the depositor's remark. Compounds with a hit are over-represented: about 5.7% of the library has one in this group of screens. The call rests on the fitted dose curve; in most records, active means well fitted curve in the direction sought with a large enough effect; inconclusive means small, poorly fitted or top-dose-only effect, or another doubt; inactive means no such curve, though single readings can be large; an effect the other way counts as inactive or inconclusive. Unless noted, on the % scale 0 is the no-effect control and ±100 the full control effect; potency means the concentration at half of the fitted maximal effect.

SMILES	B2AR arrestin	VP16 counter	RORg inh	NPSR antag
CC(=O)Nc1cccc(-c2cn3ccc(C)cc3n2)c1	0%	?	?	-15%
CC(=O)c1c(C)[nH]c(C(=O)Nc2ccc(C)cn2)c1C	0%	?	2µM*	-5%[46.1 µM]
NS(=O)(=O)c1ccc(CCNC(c2ccccc2)c2ccccc2)cc1	0%	-3%	1%	.
Fc1cccc2sc(Nc3nc4ccccc4s3)nc12	-1%	7.1µM*	4.5µM*	-37%
COc1ccc(NC2=NCC(Cc3ccc(Br)cc3)S2)cc1 (stereo not given)	-2%	3.5µM*	?	-33%
CCOC(=S)SCC(=O)Nc1nc(C)c(C)s1	0%	?	13µM*	-46%
C=CCNC(=S)NN=C1CCC(c2ccccc2)CC1 (stereo not given)	?	20µM*	13µM*	.
CN(C)/C=C(\C(=O)c1cccc(Cl)c1)c1nnnn1-c1ccccc1	-1%	?	14µM*	12%
C=CCNC(=S)NNC(=O)C(CC(C)C)CC(C)O (stereo not given)	0%	-6%	-20%	6%
Clc1cccc(N/N=C/c2ccc(N3CCOCC3)cc2)c1	3%	18%	28%	-12%[46.1 µM]
O=C(N/N=C/c1ccc[nH]1)c1cc2ccccc2cc1O	-1%	?	1.1µM*	.
C=CCn1c(=S)[nH]c2cc(-c3ccccc3)sc2c1=O	0%	2µM*	1µM*	.
O=C(CSc1nncn1-c1ccccn1)Nc1cccc(Cl)c1	0%	-11%	8%	12%
Cc1ccc2c(Cl)c(C)c(N3CCCC3)nc2n1	-1%	11µM*	2.8µM*	-2%
CC(C)(C)OC(=O)[C@H](CCCCN)NC(=O)c1[nH]cnc1C(=O)N[C@@H](Cc1ccccc1)C(=O)OCc1ccccc1	0%	.	.	.
Nc1nc(CN2CCN(c3ccccc3)CC2)nc(N2CCCc3ccccc32)n1	1%	-12%	-27%	-6%[46.1 µM]
O=C(Nc1ccc(OC(F)(F)F)cc1)Nc1cccc([N+](=O)[O-])c1	-1%	6.3µM*	?	?
CC1CC=CC2C1C(=O)N(Cc1ccccc1)C2c1ccc(C(F)(F)F)cc1 (stereo not given)	.	?	44%	.
CNC(=O)C(Sc1nc(C)nc2c1oc1ccccc12)C(C)=O (stereo not given)	0%	7.1µM*	33%	-7%[46.1 µM]
O=C(N/N=C/c1cccc([N+](=O)[O-])c1)c1c[nH]c2ccccc12	-1%	-8%	?	-19%
COc1ccc2c(c1)Sc1ccccc1N2	-1%	6.3µM*	6.3µM*	-15%
CCCCC/C=C\C/C=C\CCCCCCCC(=O)NCC(=O)O	.	-5%	-16%	.
O=S(=O)(O)c1cc(O)c2c(O)c(N=Nc3cc(Cl)ccc3O)c(S(=O)(=O)O)cc2c1	0%	?	?	.
COc1ccc(/C=N/Nc2nncc3ccccc23)cc1	0%	-9%	-15%	4%
COc1ccc(C(=O)CC(=O)c2ccccc2O)cc1	0%	6.3µM*	7.9µM*	.
SMILES	B2AR arrestin	VP16 counter	RORg inh	NPSR antag
Cc1ccc(-c2csc(=Nc3cccnc3)n2CCCn2ccnc2)cc1C	0%	?	?	-4%
CCCCCCCCCCCCC/C=C/[C@@H](O)[C@H](COP(=O)([O-])OCC[N+](C)(C)C)NC(=O)CCCCCCCCCCCCCCCCC	.	3%	12%	.
CCS(=O)(=O)N1Cc2ccccc2CC1C(=O)Nc1nc(C)cs1 (stereo not given)	0%	-7%	-23%	5%
O=C(C(=O)N1CCCc2ccccc21)N1CCCc2ccccc21	0%	-8%	20%	-1%
COc1cc(/C=C/c2ccc3cccc(O)c3n2)ccc1O	6%	3.2µM*	3.2µM*	.
COc1ccc(-c2coc3cc(OC(C)=O)cc(OC(C)=O)c3c2=O)cc1	.	-23%	24%	.
CCCCN(C)S(=O)(=O)c1ccc(C(=O)Nc2nnc(-c3ccco3)o2)cc1	0%	0.71µM*	0.4µM*	-22%
CN(C)NC(=S)Nc1ccc(S(=O)(=O)N2CCCCC2)cc1	11%	5.6µM*	2.8µM*	-19%
CCCCCCCC/C=C\CCCCCCCCCCCC(=O)O	.	-1%	-1%	.
O=C(/C=C/c1cccnc1)c1ccccc1O	0%	?	18µM*	-4%
O=C(NCCN1CCOCC1)C1(C(F)(F)F)CC(CCCO)CCCO1 (stereo not given)	.	-5%	17%	.
O=C(N/N=C/c1c(O)n(Cc2ccccc2)c(=O)c2ccccc12)c1cccnc1	0%	-1%	11µM*	-14%
Nc1nc(=O)n(C2OC(CO)C(O)C2O)cc1Cl (stereo not given)	.	-13%	-19%	.
CN(C)c1ccc(C(=C2C=CC(=[N+](C)C)C=C2)c2c(O)c(S(=O)(=O)[O-])cc3cc(S(=O)(=O)O)ccc23)cc1	.	8.9µM*	8.9µM*	.
COC(=O)[C@H]1C(OC)[C@@H](OC(=O)c2cc(OC)c(OC)c(OC)c2)C[C@@H]2CN3CCc4c([nH]c5cc(OC)ccc45)[C@H]3C[C@H]21 (stereo not given in full)	.	-6%	-34%	.
Cc1ccc2sc(NC(=O)CSc3nc(C)cc(C)c3C#N)nc2c1	-1%	?	0.71µM*	-23%[46.1 µM]
CC(C)C[C@H](NC(=O)c1nc[nH]c1C(=O)NCCCCCN)C(=O)OCc1ccccc1	0%	.	.	.
COc1cccc(C2CCCN2Cc2nc(-c3sccc3C)oc2C)c1 (stereo not given)	-1%	4%	28µM*	51%
Cc1c(O)c(O)cc2c1oc1c3ccccc3oc(=O)c21	.	?	7.1µM*	.
Cc1cccc(Cn2c(O)c(N=NC(=S)Nc3ccccc3F)c3ccccc32)c1	0%	5µM*	3.2µM*	-16%
COc1cccc(C2CC(c3cccs3)=NN2C(=S)Nc2ccccc2)c1OC (stereo not given)	-3%	2%	8.9µM*	-26%[46.1 µM]
O=C(N/C(=C/c1cccnc1)C(=O)N1CCCCCC1)c1cccc(Br)c1	-1%	?	10µM*	.
O=C(Nc1nc2ccccc2n1CCN1CCCCC1)c1ccco1	0%	?	0%[10 µM]	10%[7.67 µM]
O=C1CC(SCc2nc3ccccc3[nH]2)C(=O)N1c1ccc(Cl)cc1 (stereo not given)	0%	6.3µM*	3.5µM*	-3%[46.1 µM]
CC(C)(C)c1ccc2c(c1)OC(C(=O)N/N=C\c1ccncc1)CO2 (stereo not given)	0%	?	27%	-3%
Cc1ccc(-c2csc(NC(=O)CSc3nc(C)cc(=O)[nH]3)n2)cc1	0%	?	?	-5%[46.1 µM]
CCC/C=C1\CCCOC(C(=O)NCc2ccccc2)(C(F)(F)F)C1 (stereo not given)	.	-19%	-36%	.
Cc1cc(/C=C/c2ccc3cc(N(C)C)ccc3[n+]2C)c(C)n1-c1ccccc1	.	-79%	4.5µM*	.
COc1cccc(C(=O)NC(=S)Nc2ccc(N(C)C)cc2)c1	-1%	?	3.5µM*	-2%
